SW480 rereplic = A quantitative high throughput screen for small molecules that induce DNA re-replication in SW480 colon adenocarcinoma cells; Potency, µM (highest dose often 46.1 µM), inactives show top-dose re-replication activation, usual class: activators; actives 1.8% (n = 340,000); SW480 DNA re-replication, Hoechst DNA content imaging, 48 h; note: % of control where 0% means no effect; nearly all actives have a fitted effect of over 55% in size
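Image-based read-out: total Hoechst fluorescence of nuclei (405 nm excitation, 500-530 nm emission), with hits raising the fraction of high-intensity nuclei. SW480 colon cells incubated 48 hr with compounds at 37 C.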
HT1080 IDH1KD tx = qHTS for induction of synthetic lethality in tumor cells producing 2HG: qHTS for the HT-1080-IDH1KD cell line. Potency, µM (top dose mostly 46.1 µM), for the others: top-dose activity, negative = toxicity, hits mostly cytotoxic. HT-1080 IDH1 knockdown viability, ATP luminescence, 48 h. actives 2% (n = 360,000). AID 686971, 2013;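 note: 0% = DMSO wells and -100% = cell-free medium wells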
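Cytotoxicity counter-line: IDH1KD HT-1080, 48 h, CellTiter-Glo. Curves classed by r2, magnitude and activity.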
HT1080-NT tox = qHTS for induction of synthetic lethality in tumor cells producing 2HG: qHTS for the HT-1080-NT fibrosarcoma cell line | HT-1080-NT fibrosarcoma viability, CellTiter-Glo ATP luminescence, 48 h | actives 1.6% (n = 360,000) | Potency, µM (series often up to 46.1 µM), without a hit: at the highest dose activity, negative = less viability, actives largely listed as cytotoxic;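 note: NT is the 2HG producing partner of a matched IDH1 knockdown line; 0% = DMSO-treated cells and -100% = media-only wells without cells; nearly all actives have a fitted effect of over 55% in size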
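HT-1080-NT fibrosarcoma cells (2HG-overproducing), 750 cells/well in RPMI with 5% FBS, dosed after 2 h and incubated 48 h at 37C. CellTiter-Glo luminescence normalized to DMSO and no-cell wells; concentration-response curves fitted and classed.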
KB-V1 MDR tox = qHTS assay for MDR1-selective chemotherapeutics: Primary screen using the drug-selected MDR subline cells KB-V1; Potency, µM (titrated, usually from 46.1 µM), actives largely listed as cytotoxic; KB-V1 MDR cells viability, CellTiter-Glo, 72 h; actives 3.4% (n = 400,000); note: % is set by controls: 0 for no effect and ±100 for the full control effect; nearly all actives have a fitted effect of over 60% in size
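Compound-treated KB-V1 multidrug-resistant cells, 72 h, 37 degrees C; viability by CellTiter-Glo. Fitted qHTS curves give the values.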
MCF10A rerep = A quantitative high throughput screen for small molecules that induce DNA re-replication in MCF 10a normal breast cells | MCF 10A DNA re-replication, Hoechst nuclear intensity, 48 h | Potency, µM (highest dose often 46.1 µM), inactives show at the highest dose activity, positive = re-replication, actives largely listed as activators | actives 2.9% (n = 350,000) | AID 624296, 2012; note: % of control where 0% means no effect; nearly all actives have a fitted effect of over 50% in size
KB-3-1 tox = qHTS assay for MDR1-selective chemotherapeutics: Primary screen using the parental adenocarcinoma cell KB-3-1 | KB-3-1 viability, CellTiter-Glo ATP luminescence, 72 h | Potency, µM (titrated, usually from 46.1 µM), actives largely listed as cytotoxic | actives 1.4% (n = 400,000) | AID 1347075, 2019; note: % is set by controls: 0 for no effect and ±100 for the full control effect; nearly all actives have a fitted effect of over 60% in size
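72 h, 37 °C compound treatment of KB-3-1 parental cells; CellTiter-Glo added, 10 min, luminescence read. Data corrected against DMSO-only plates and normalized before curve fitting.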
Active calls of the source: *; [ ] = another dose, or the depositor's remark. An excerpt weighted towards active compounds, which were near 8% of everything screened. Calls come from the whole dose curve; as a rule, active = well fitted curve in the direction sought with a large enough effect; inconclusive = small, poorly fitted or top-dose-only effect, or another doubt; inactive = no such curve, though single readings can be large; an effect the other way counts as inactive or inconclusive. Potency is the fitted concentration of half-maximal effect.

How did COC(=O)Cn1c(=O)n(CCc2ccccc2)c(=O)c2c3c(sc21)CCCC3 do in these assays?
SW480 rereplic: -4%; HT1080 IDH1KD tx: inconclusive; HT1080-NT tox: -2%; KB-V1 MDR tox: 21µM*; MCF10A rerep: 27%; KB-3-1 tox: inactive

How did CC(C)n1nnnc1C1c2ccccc2C(=O)N1CCCn1ccnc1 (stereo not given) do in these assays?
HT1080 IDH1KD tx: 21%; HT1080-NT tox: 14%; KB-V1 MDR tox: inactive; KB-3-1 tox: inactive

What do the screens show for `CCC(=O)N1CCC2(CC1)Oc1ccc(Cl)cc1C(=O)C21CC(c2ccc(Cl)cc2)=NO1` (stereo not given)?
SW480 rereplic: 2%; HT1080 IDH1KD tx: -3%; HT1080-NT tox: -4%; KB-V1 MDR tox: inactive; MCF10A rerep: inconclusive; KB-3-1 tox: inactive

How did CCOC(=O)N1CCN(S(=O)(=O)c2ccc(C(=O)N(CCCN(C)C)c3nc4ccc(CC)cc4s3)cc2)CC1 do in these assays?
SW480 rereplic: inconclusive; HT1080 IDH1KD tx: 16µM*; HT1080-NT tox: inconclusive; KB-V1 MDR tox: inactive; MCF10A rerep: 10%; KB-3-1 tox: inactive

How did CC(=O)c1cnc(-c2cccc(Cl)c2)s1 do in these assays?
SW480 rereplic: -38%; HT1080 IDH1KD tx: 4%; HT1080-NT tox: 1%; KB-V1 MDR tox: inconclusive; MCF10A rerep: 2.1µM*; KB-3-1 tox: inactive

How did C=CCc1cc(Cl)ccc1OCCCNC(C)CC (stereo not given) do in these assays?
SW480 rereplic: 18%; HT1080 IDH1KD tx: inconclusive; HT1080-NT tox: inconclusive; KB-V1 MDR tox: 13µM*; MCF10A rerep: inconclusive; KB-3-1 tox: inconclusive

Results for COc1cc(OC)cc(C(=O)NC(=S)N2CCCCCC2)c1 ?
SW480 rereplic: -4%; HT1080 IDH1KD tx: 1%; HT1080-NT tox: -20%; KB-V1 MDR tox: 18µM*; MCF10A rerep: -4%; KB-3-1 tox: inactive

Results for O=C(CN1c2ccccc2Sc2ccccc21)NNC(=O)Nc1cccc(Cl)c1 ?
SW480 rereplic: inconclusive; HT1080 IDH1KD tx: 12µM*; HT1080-NT tox: 18µM*; KB-V1 MDR tox: inactive; MCF10A rerep: 23µM*; KB-3-1 tox: inconclusive

How did COc1ccc(/C=N/NC(=O)c2cccc(NC(=O)c3ccccc3Cl)c2)cc1 do in these assays?
SW480 rereplic: 6.5µM*; HT1080 IDH1KD tx: 2.3µM*; HT1080-NT tox: 5.8µM*; KB-V1 MDR tox: inactive; MCF10A rerep: 2.6µM*; KB-3-1 tox: 16µM*

Results for COc1ccc(N2CCN(C(=O)CCNS(=O)(=O)c3ccccc3)CC2)cc1 ?
SW480 rereplic: 27%; HT1080 IDH1KD tx: -18%; HT1080-NT tox: 9%; KB-V1 MDR tox: inactive; MCF10A rerep: 26µM*; KB-3-1 tox: inactive

How did CCOC(=O)N1CCN(c2ncnc3c2[nH]c2ccc(OC)cc23)CC1 do in these assays?
SW480 rereplic: 0%; HT1080 IDH1KD tx: -20%; HT1080-NT tox: -8%; KB-V1 MDR tox: 15µM*; MCF10A rerep: 6%; KB-3-1 tox: inactive

What do the screens show for `c1ccc(Nc2nc(-c3ccncc3)nc3ccccc23)cc1`?
SW480 rereplic: 3%; HT1080 IDH1KD tx: 13%; HT1080-NT tox: -5%; KB-V1 MDR tox: inactive; MCF10A rerep: 17%; KB-3-1 tox: inactive

How did C=C(C)COc1ccc(-c2[nH]ncc2-c2ccccc2OC)c(O)c1 do in these assays?
SW480 rereplic: inconclusive; HT1080 IDH1KD tx: 18µM*; HT1080-NT tox: 18µM*; KB-V1 MDR tox: inconclusive; MCF10A rerep: 15µM*; KB-3-1 tox: inconclusive

What do the screens show for `COc1cc(/C=C/c2cncc(/C=C/c3cc(OC)c(OC)c(OC)c3)c2)cc(OC)c1OC`?
KB-V1 MDR tox: inactive; KB-3-1 tox: inactive

Results for COc1ccccc1OCC(=O)Nc1c(C(=O)c2ccc(F)cc2)oc2ccccc12 ?
KB-V1 MDR tox: inactive; KB-3-1 tox: inconclusive

How did O=C(Nc1ccc(F)cc1)C1CCC(CNc2c(N3CCCCC3)c(=O)c2=O)CC1 (stereo not given) do in these assays?
SW480 rereplic: -4%; HT1080 IDH1KD tx: 3%; HT1080-NT tox: 5%; KB-V1 MDR tox: inactive; MCF10A rerep: 0%; KB-3-1 tox: inactive

Results for CCOC(=O)CSc1nc2ccc(NC(=O)CSc3nnnn3Cc3ccccc3)cc2s1 ?
SW480 rereplic: 3%; HT1080 IDH1KD tx: -8%; HT1080-NT tox: -6%; KB-V1 MDR tox: inactive; MCF10A rerep: -1%; KB-3-1 tox: inconclusive

What do the screens show for `Cc1ccc2c(c1)N(CC(=O)Nc1ccccc1C(F)(F)F)C(=O)c1cccnc1O2`?
KB-V1 MDR tox: inactive; KB-3-1 tox: inactive

What do the screens show for `COc1ccc(-c2cc3nc(NCc4ccc(NC(C)=O)cc4)n(C)c(=O)c3s2)cc1OC`?
HT1080 IDH1KD tx: 12%; HT1080-NT tox: 20%; KB-V1 MDR tox: inactive; KB-3-1 tox: inactive

Results for COC(=O)[C@@]12C[C@@H](CC(=O)NCc3cccs3)C(=O)N(Cc3cccc4ccccc34)C1=CCC(C)(C)C2 ?
HT1080 IDH1KD tx: inconclusive; HT1080-NT tox: inconclusive; KB-V1 MDR tox: 16µM*; KB-3-1 tox: inconclusive

How did CC(=O)c1sc2c(c1OC(=O)c1ccc(Cl)cc1)c(=O)n(-c1ccccc1)c(=S)n2-c1ccccc1 do in these assays?
SW480 rereplic: 1%; HT1080 IDH1KD tx: inconclusive; HT1080-NT tox: -19%; KB-V1 MDR tox: 15µM*; MCF10A rerep: inconclusive; KB-3-1 tox: inconclusive

Results for COc1cccc(C(=O)Nc2nc3ccccc3[nH]2)c1 ?
SW480 rereplic: 2%[9.22 µM]; HT1080 IDH1KD tx: inconclusive; HT1080-NT tox: -27%; KB-V1 MDR tox: inconclusive; MCF10A rerep: 15%; KB-3-1 tox: inconclusive

Results for CCN(CC)C(=O)c1sc2c(c1C)c(=O)n(-c1ccc(OC)cc1OC)c(=O)n2CC(=O)c1ccc(Cl)cc1 ?
KB-V1 MDR tox: inactive; KB-3-1 tox: inactive

Results for O=C(NNC(=O)C12CC3CC(CC(C3)C1)C2)c1ccccc1O ?
SW480 rereplic: inconclusive; HT1080 IDH1KD tx: inconclusive; HT1080-NT tox: -17%; KB-V1 MDR tox: inactive; MCF10A rerep: 10%; KB-3-1 tox: inconclusive
